HCMV inh = qHTS Assay for inhibitors of the human cytomegalovirus (HCMV); actives 4.5% (n = 410,000); activity change, negative = inhibition, % at 57.5 µM; HFF cells, HCMV-luciferase reporter, 72 h; stronger effect = lower value; in the data active = activity change below about -60%; inconclusive = no clear call, values can overlap the other calls; inactive = above about -39%
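Luciferase read-out from HCMV-luciferase-infected HFFs (MOI 1 PFU/cell) 72 h post infection at 37C; compounds added after 16 h cell attachment; activity normalized between buffer-only basal and Salinomycin (10uM) inhibitor controls.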
Pf growth 96h = Primary qHTS for delayed death inhibitors of the malarial parasite plastid, 96 hour incubation; P. falciparum luciferase reporter growth, 96 h; Potency, µM (titrated, usually from 28.7 µM), for inactives: at the highest dose activity change, negative = inhibition, hits mostly inhibitors; actives 6.9% (n = 320,000); AID 504834, 2011; note: potency is the fitted concentration of half-maximal effect
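Plates of compound plus infected erythrocytes (2% hematocrit, 0.05% parasitemia final) incubate 96 hours, 37 C, 5% CO2. Detection reagent added; reduced luminescence from the parasites' luciferase reporter flags inhibition.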
FBPA Giardia inh = qHTS Assay for Inhibitors of Fructose-1,6-bisphosphate Aldolase from Giardia Lamblia. actives 0.71% (n = 290,000). Potency, µM (doses to about 59.6 µM), inactives show top-dose activity, negative = inhibition, actives largely listed as inhibitors. purified Giardia FBPA; note: potency is the fitted concentration of half-maximal effect; nearly all actives have a fitted effect of over 55% in size
Target sequence (A8B2U2 whole entry, looked up): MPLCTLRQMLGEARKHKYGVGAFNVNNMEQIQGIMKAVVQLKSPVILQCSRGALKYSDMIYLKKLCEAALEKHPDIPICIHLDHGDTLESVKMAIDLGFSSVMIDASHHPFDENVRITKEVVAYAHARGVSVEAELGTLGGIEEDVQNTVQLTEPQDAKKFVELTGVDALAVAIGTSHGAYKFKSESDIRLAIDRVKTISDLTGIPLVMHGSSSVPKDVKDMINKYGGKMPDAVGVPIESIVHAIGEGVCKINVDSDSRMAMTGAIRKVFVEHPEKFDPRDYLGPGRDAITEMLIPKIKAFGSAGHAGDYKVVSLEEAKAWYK
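40 nM FBPA preincubated 10 min at RT with compound (up to 57.5 uM final), then substrate plus GAPDH/TPI/NAD/arsenate coupling and diaphorase/resazurin added. Fluorescence read after 20 min at RT, 525/598 nm.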
Sm TGR inh = qHTS Assay for the Inhibitors of Schistosoma Mansoni Peroxiredoxins; AID 485364, 2010; actives 3% (n = 360,000); purified TGR, DTNB reduction, TNB absorbance 405 nm; Potency, µM (doses to about 114 µM), without a hit: at the highest dose activity change, negative = inhibition, usual class: inhibitors; Schistosoma mansoni thioredoxin glutathione reductase (TGR), Q962Y6; note: potency is the fitted concentration of half-maximal effect; nearly all actives have a fitted effect of over 60% in size
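TGR 20 nM + NADPH 100 uM (dispensed conc.), cpd preinc 15 min RT; start with NADPH (500 uM addition) then DTNB (15 mM addition). Kinetic TNB absorbance, 405 nm filter. Four-parameter Hill fit across titration.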
Pf growth 48h = Primary qHTS for delayed death inhibitors of the malarial parasite plastid, 48 hour incubation. P. falciparum luciferase growth in erythrocytes, 48 h. Potency, µM (top dose mostly 28.7 µM), for inactives: at the highest dose activity change, negative = inhibition, hits mostly inhibitors. actives 5.9% (n = 310,000); note: potency is the fitted concentration of half-maximal effect
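Growth was read as firefly luciferase luminescence after a 48 h, 37 C, 5% CO2 exposure of compounds to reporter-bearing P. falciparum cultures (0.1% parasitemia, 2% hematocrit final) in Albumax-supplemented RPMI 1640.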
An asterisk follows results filed as active; ? = inconclusive; / = no result given; [ ] = remark or other dose. An excerpt weighted towards active compounds, which were near 14% of everything screened. Unless noted, calls come from the whole dose curve; as a rule, active = well fitted curve in the direction sought with a large enough effect; inconclusive = small, poorly fitted or top-dose-only effect, or another doubt; inactive = no such curve, though single readings can be large; an effect the other way counts as inactive or inconclusive. % is set by controls: 0 for no effect and ±100 for the full control effect.

SMILES | HCMV inh | Pf growth 96h | FBPA Giardia inh | Sm TGR inh | Pf growth 48h
CCOC(=O)c1cnc2ccc(OC)cc2c1Nc1ccc(N2CCN(C)CC2)cc1 | 7.9 | 0.928µM* | 8.4% | -13.2% | 1.65µM*
O=C(NC1CCCc2c1cnn2-c1ccc(F)cc1F)c1ccccc1N1CCOCC1 (centres undefined) | -75.2* | 4.15µM* | 1.2% | -3.2% | ?
S=c1[nH]nc(-c2ccco2)n1-c1ccccc1Cl | 105.0 | 30.8% | -16.4% | 15.7% | ?
CCOc1ccc(N)c(SSc2cc(OCC)ccc2N)c1 | -98.2* | ? | ? | -1.9% | 0.0%
O=C(C1=NN[C@@H]2C(=O)N(c3ccccc3C(F)(F)F)C(=O)[C@H]12)c1ccc2ccccc2n1 | 10.2 | -20.1% | -8.1% | -11.1% | 4.7%
O=c1c(NCc2ccccc2Cl)nccn1-c1ccccc1 | 41.8 | / | / | -13.6% | /
O=C(CCC1CCCN(C(=O)c2ccc3[nH]ccc3c2)C1)N1CCN(c2ccccn2)CC1 (centres undefined) | -83.2* | 399.7% | 1.3% | 0.0% | ?
CC(=O)Nc1ccc(C#Cc2ccc(NC(C)=O)cc2)cc1 | -72.1* | 72.1% | 2.0% | 5.2% | 47.0%
C/C(=N\Nc1ccc([N+](=O)[O-])cc1)c1ccc(N)cc1 | 93.2 | 0.4% | -3.8% | -35.6% | ?
CCCCSCc1nc2ccccn2c1Br | 8.5 | ? | 2.1% | -11.2% | ?
CCOC(=O)C1=C(COC(=O)CCOc2ccc(C)cc2)NC(=O)NC1C (centres undefined) | -69.5* | 10.2% | / | ? | -16.7%
CCC(=O)NC(c1ccc(OC)c(OC)c1)c1cc(Cl)c2cccnc2c1O (centres undefined) | -109.9* | 54.1% | -11.0% | -2.8% | 1.04µM*
COc1ccc(C(=O)C[n+]2ccc3c(c2)nc(-c2cc(OC)c(OC)cc2OC)n3C)cc1 | ? | 1.04µM* | 2.1% | 5.2% | 3.29µM*
COc1ccc(CCNC(=O)CN(Cc2ccc(Cl)cc2)S(C)(=O)=O)cc1OC | 5.5 | 14.7µM* | 10.4% | -9.0% | 0.0%
O=C(NCc1ccco1)c1ccc2nccnc2c1 | 13.9 | ? | 2.9% | 4.7% | 3.4%
Cc1ccc(OCCn2cccc2/C=C2/C(=O)NC(=O)N(Cc3ccco3)C2=O)cc1 | ? | ? | 2.4% | 14.1µM* | 35.9%
C=C1[C@H]2O[C@H]2[C@@H](OC(C)=O)[C@@]2(C)[C@@H](OC(C)=O)C[C@@H](OC(C)=O)[C@@](C)(O)[C@@H]2[C@@H](OC(C)=O)[C@@]2(O)[C@@H](C)C(=O)O[C@H]2[C@H]1Cl | 16.8 | / | / | / | /
CN(c1ccc(OCC(=O)Nc2nc3ccccc3s2)cc1)S(=O)(=O)c1ccccc1 | ? | 5.22µM* | 3.8% | 2.6% | ?
CCCCNC(=O)c1nc(-c2cnc(C)cn2)oc1-c1ccc(Cl)cc1 | -2.8 | / | / | / | /
Cc1cc(C)cc(OC(C)C(=O)NCCCn2ccnc2)c1 (centres undefined) | -31.5 | -11.7% | -11.4% | -15.9% | 20.1%
COc1ccc(NC(=O)C2CCN(c3nc4ccccc4[nH]3)CC2)cc1OC | ? | / | / | -0.3% | /
Cc1ccc(C)c(N2CCN(c3ncnc4c3nc3n4CCCCC3)CC2)c1 | 3.4 | / | / | 8.6% | /
COCCn1nnnc1C(c1cc2cccc(C)c2[nH]c1=O)N1CCN(c2ccccc2F)CC1 (centres undefined) | 118.5 | 1.0% | -17.8% | 14.1µM* | ?
Cn1c(=O)n(Cc2ccccc2)c(=O)c2c1nc1n2CCCN1Cc1ccccc1 | -26.9 | ? | -1.4% | 12.9% | ?
Cc1cccc(Nc2nc(N)c([N+](=O)[O-])c(N3CCN(C)CC3)n2)c1 | 26.8 | ? | 4.9% | -8.8% | ?
SMILES | HCMV inh | Pf growth 96h | FBPA Giardia inh | Sm TGR inh | Pf growth 48h
CC(=O)Nc1ccc(Cl)c(C(N)=O)c1 | 35.9 | ? | 6.3% | 6.9% | 0.4%
Cc1cc(C)cc(NC(=S)Nc2ccc(Cl)c(Cl)c2)c1 | -68.4* | 13.2% | -19.9% | -7.4% | 13.1µM*
COC(=O)c1ccccc1-n1cc2c(c1-c1cccc(C)c1)c(=O)n(C)c(=O)n2C | -10.6 | / | / | -26.2% | /
O=C(NCc1cccnc1)C1CC(c2ccccc2Cl)=NO1 (centres undefined) | 11.4 | -20.3% | -1.1% | 3.5% | 2.3%
Cc1[nH]c2ccc(C(=O)NC3CCC(C)CC3)cc2c1C (centres undefined) | -14.9 | ? | -3.3% | -9.7% | 11.8%
Cc1ccc2c(c1)C1C=CCC1C(C(=O)O)N2 (centres undefined) | / | 2.62µM* | -27.8% | 0.708µM* | ?
Cc1ccc(Nc2sc(C(=O)c3ccccc3)c(N)c2C(N)=O)cc1 | -1.0 | / | / | 50.1µM* | /
CCCn1nc2cc(C(=O)NCC34CC5CC(CC(C5)C3)C4)ccc2c1OCC | 0.0 | ? | 1.1% | 1.6% | 11.7µM*
CCO[C@H]1OC(C(=O)NCc2nc3ccccc3[nH]2)=C[C@@H](c2csc3ccccc23)[C@@H]1CCCO | 32.8 | 10.4µM* | -12.4% | 6.5% | 10.4µM*
COCCNc1nc(-c2ccc(Cl)cc2C)c2sccc2n1 | -6.7 | / | / | / | /
O=C(O)Cc1ccc(N=Nc2c(O)c(C(=O)O)cc3ccccc23)cc1 | 35.9 | ? | -16.5% | -31.9% | 28.4%
CC(C)c1ccc(NC(=S)NNC(=O)c2cccnc2)cc1 | ? | 41.2% | 15.4% | / | 30.4%
NC(=O)CN1C(=O)C(=O)N(Cc2cccc(C(F)(F)F)c2)C1=O | -9.8 | 48.3% | 3.1% | 0.1% | -7.1%[0.00184 µM]
O=C(COc1ncnc2sccc12)NC1CCCCC1 | -33.1 | 27.1% | / | 0.0% | 16.0%
CCOC(=O)C1(CC2CC2)CCN(C(=O)c2cc(C)nc3ccc(CC)cc23)CC1 | 1.8 | 2.08µM* | -0.4% | / | ?
Cc1ccc(-c2c3c(=O)n(C)c(=O)n(C)c3cn2Cc2ccccc2)cc1 | -5.2 | ? | -8.9% | 44.7µM* | /
CCNc1nc(NCC)n2c(SC(C(=O)Nc3cc(Cl)cc(Cl)c3)c3ccccc3)nnc2n1 (centres undefined) | -101.0* | 10.4µM* | 0.8% | -2.4% | 11.7%
Cc1cc(=O)n2nc(N3CCCC(C(=O)NCCCN4CC(C)CC(C)C4)C3)sc2n1 (centres undefined) | ? | ? | / | -8.0% | 6.7%
CCCn1c(SCC(=O)N2CCN(C(C)=O)CC2)nc2sc3c(c2c1=O)CCC3 | ? | 13.1µM* | 18.4% | 3.7% | ?
COc1cccc(NC(=S)NC2CC(C)CC(C)(C)C2)c1 (centres undefined) | 19.2 | / | / | / | /
CCOc1ccc(Br)cc1/C(C)=N\NC1=NCCN1 | ? | / | -6.0% | -1.0% | ?
O=C(CNC(=S)NC(=O)C1CCCCC1)c1ccccc1 | -78.8* | 49.2% | 3.4% | -1.4% | 187.7%
Oc1ccc(Cc2ccc(Cl)cc2)c(O)c1 | -62.1* | -15.0% | -6.9% | 29.7% | ?
COc1ccc(NC(=O)C2Cc3c(-c4ccccc4Oc4ccccc4)ccnc3O2)cc1OC (centres undefined) | -75.9* | / | / | / | /
CCOc1ccc(-n2nc3ccc(NC(=O)c4ccc(-c5cccc(Cl)c5)o4)cc3n2)cc1 | -12.2 | / | / | ? | /
COc1cc(C(=O)ON=C2C3CC4CC(C3)CC2C4)cc(OC)c1OC | 38.2 | 1.47µM* | 7.6% | 4.8% | 1.17µM*
CC(C)C(=O)N1CCN(c2ccccc2NC(=O)c2ccco2)CC1 | -26.2 | 29.9% | 14.1% | -15.6% | 4.65µM*

Bioassay records from PubChem.
